Each structure is given as a SMILES string. “And” between values parts separate entries of the source, which are not always exact repeats. Identical values can stand only once. A structure can be active in one record and inactive in another. The source made the active and inactive calls. The calls were made as follows: active = hit-call score of the fitted dose curve at least 0.9, where 1 is the maximum; inactive = score below 0.9.

A short description of the assay: APR_HepG2_CellCycleArrest_24hr: Apredica 24-hour HepG2 Assay for Cell Cycle Arrest (AID 2282905).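 Also: cell cycle arrest scored as ratio of 2N to 4N nuclear DNA content.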 The conditions noted are these: imaging, actives raise or lower the signal. The protocol:
APR_HepG2_24hr is a cell-based, multiplexed-readout assay that uses HepG2, a human liver cell line, with measurements taken at 24 hours after chemical dosing in a 384-well plate.APR_HepG2_CellCycleArrest_24hr is one of 10 assay component(s) measured or calculated from the APR_HepG2_24hr assay. It is designed to make measurements of cell phenotype, a form of morphology reporter, as detected with fluorescence intensity signals by HCS Fluorescent Imaging technology.Data from the assay component APR_HepG2_CellCycleArrest_24hr was analyzed into 1 assay endpoint. This assay endpoint, APR_HepG2_CellCycleArrest_24hr, was analyzed with bidirectional fitting relative to DMSO as the negative control and baseline of activity. Using a type of morphology reporter, measures of all nuclear dna for gain or loss-of-signal activity can be used to understand the signaling at the pathway-level as they relate to the gene . Furthermore, this assay endpoint can be referred to as a primary readout, because this assay has produced multiple assay endpoints where this one serves a signaling function. To generalize the intended target to other relatable targets, this assay endpoint is annotated to the cell cycle intended target family, where the subfamily is arrest.
Cells were treated with dimethyl sulfoxide (DMSO) as a solvent control at a final concentration of 0.5% v/v or with compounds in DMSO with a resulting final DMSO concentration of 0.5% v/v. Compound treatment was done at concentrations of 0.39, 0.78, 1.56, 3.12, 6.24, 12.5, 25, 50, 100, and 200 uM in duplicate on each plate. Cells were treated with compounds for 1, 24, or 72 hr. Carbonyl […] m-chloro-phenylhydrazone (CCCP) and taxol were used as positive controls for mitochondrial function and cytoskeletal stability, respectively; DMSO served as the negative control for this experiment. Cells were fixed by the direct addition of 50 uL formaldehyde in Hank's Balanced Salt Solution (HBSS) to a final concentration of 3.7%. After incubation in the fixation medium for 30 min at room temperature (293-298 K), cells were rinsed twice with HBSS and treated with cell permeabilization buffer (16 uL of 0.5% Triton X-100) for 10 min at room temperature (293-298 K) before labeling. For mitochondrial membrane potential and mitochondrial measurements, pre-fixed cells were incubated with 50 uL of MitoTracker Red CMXRos (Invitrogen) at a concentration of 250 nM for 30 min before fixation. In the remaining cases, post-fixed cells were labeled by incubation with a multiplexed mixture of primary antibodies in HBSS for 60 min at room temperature (293-298 K) to detect immunoreactivity of c-Jun (1:500), phospho-histone H3 (1:100), phospho-histone H2A.x (1:200), p53 (1:400), alpha-tubulin (1:200) and Hoechst 33342 (2 ug/mL). Cells were labeled for multiplexed imaging on two separate plates: a) Hoechst 33342, MitoTracker Red, phospho-histone H3, and alpha-tubulin, and b) Hoechst 33342, phospho-histone H2A.x, and c-Jun. A final rinse with HBSS (50 uL) was performed before analysis. The primary and secondary antibodies for the proteins were phospho-histone H3 (rabbit anti-phospho-histone H3 and FITC-donkey anti-rabbit IgG), phospho-histone H2A.x (mouse anti-phospho-histone H2A.x and FITC-donkey anti-mouse IgG), c-Jun (rabbit anti-phospho-c-Jun and Cy3-donkey anti-rabbit IgG), p53 (sheep anti-p53 and Cy5-donkey anti-sheep IgG), alpha-tubulin (mouse anti-alpha-tubulin and Cy5-donkey anti-mouse IgG). These antibodies are available as the CellCiphr HepG2 assay kit (Millipore).Digital images of each well were captured using a Cellomics ArrayScan VTI (Thermo Scientific Cellomics) (0.8 NA objective, 0.63x optical coupler, and XF-93 filter set) at 20x magnification. The images were acquired using the autofocus feature of the ArrayScan instrument, which entails the following steps. First, the camera focuses on channel 1 (Hoechst 33342), where nuclei are identified. Second, a Z offset of 1 um is used for capturing mitochondria (MitoTracker Red). […]
Regarding `O=C(c1ccccc1)C1CCCCC1`, the molecule was called inactive.
Same read-out and setting: with `CCC(C)OC(=O)N1CCCCC1CCO` (stereo not given) the entry was “inactive”; with `c1ccc(Nc2ccccc2)cc1`, “inactive”.
The same measure, in the same setting: with `N[C@@H](Cc1cc(I)c(Oc2ccc(O)c(I)c2)c(I)c1)C(=O)O` the entry was “inactive”; with `CCCCOC(=O)C(C)Oc1ccc(Oc2ccc(C(F)(F)F)cn2)cc1` (stereo not given), “inactive”.
Still for that read-out and setting: with `COC(=O)c1cccc(C)c1S(=O)(=O)NC(=O)Nc1nc(OCC(F)(F)F)nc(N(C)C)n1` the entry was “inactive”; with `CCCCOCCOCCOCc1cc2c(cc1CCC)OCO2`, “inactive”.
As for `CC(=O)S[C@@H]1CC2=CC(=O)CC[C@]2(C)[C@H]2CC[C@@]3(C)[C@@H](CC[C@@]34CCC(=O)O4)[C@H]12`, the AC50 was 37.4 µM (active).
Consider `CN(C)C(=O)Nc1ccc(Cl)c(Cl)c1`, for which the molecule was classed as inactive.
For the molecule `S=C(S)NCCNC(=S)S.[Mn+2].[S-]C([S-])=NCCN=C([S-])[S-].[Zn+2]`, the molecule was called inactive; the AC50 is 50.8 µM (active) and 53.7 µM (active).
`CCOC(=O)COc1cc(-n2ncc(C(F)(F)F)c(C)c2=O)c(F)cc1Cl`: the molecule was called inactive.
Still for that read-out and setting: under `CCOC(=O)[C@H](C)Oc1ccc(Oc2nc3ccc(Cl)cc3o2)cc1` stands “inactive”; under `CCCCCOC(=O)COc1cc(N2C(=O)C3=C(CCCC3)C2=O)c(F)cc1Cl`, “inactive”.
The same measure, in the same setting: with `CCN(CC)C(=O)c1cccc(C)c1` the entry was “inactive”.
On to `CCCCC(CC)COC(=O)c1ccccc1C(=O)O` (stereo not given), for which the outcome was inactive.
As to `CCOC(=O)NCCOc1ccc(Oc2ccccc2)cc1`, the molecule was called inactive.
Same read-out and setting: under `O=C(O)C1(C(=O)Nc2ccc(Cl)cc2Cl)CC1` stands “inactive”; under `CCCOC(=O)NCCCN(C)C`, “inactive”.
`CCC(O)=C1C(=O)CC(C(=O)O)CC1=O` (stereo not given): the outcome was inactive.
Regarding `CCSC(=O)N(CC(C)C)CC(C)C`, the molecule was classed as inactive.
Same read-out and setting: with `CC1(C)C(C=C(Cl)Cl)C1C(=O)OCc1cccc(Oc2ccccc2)c1` (stereo not given) the entry was “inactive”.
On the same count and under the same terms, under `CSC(=O)c1cccc2nnsc12` stands “inactive”.
On the same count and under the same terms, with `COc1nc(C)nc(NC(=O)NS(=O)(=O)c2ccccc2OCCCl)n1` the entry was “inactive”; with `COC(=O)c1ccc(I)cc1S(=O)(=O)NC(=O)Nc1nc(C)nc(OC)n1`, “inactive”.
On to `CCNc1nc(N)nc(Cl)n1`, for which the result was inactive.
The same measure, in the same setting: with `CCCCOC(=O)[C@@H](C)Oc1ccc(Oc2ccc(C(F)(F)F)cn2)cc1` the entry was “inactive”.
Still for that read-out and setting: under `C#CCOC(=O)[C@@H](C)Oc1ccc(Oc2ncc(Cl)cc2F)cc1` stands “inactive”.
Regarding `C[C@]12CC[C@@H]3c4ccc(O)cc4C[C@@H](CCCCCCCCCS(=O)CCCC(F)(F)C(F)(F)F)[C@H]3[C@@H]1CC[C@@H]2O` (stereo not given in full), the molecule was called inactive.
On the same count and under the same terms, under `CCCCCCC(C)OC(=O)COc1nc(F)c(Cl)c(N)c1Cl` (stereo not given) stands “inactive”.
Still for that read-out and setting: under `CCCCC(CC)CN1C(=O)C2C3C=CC(C3)C2C1=O` (stereo not given) stands “inactive”; under `OB(O)O`, “inactive”.
In the case of `C[C@]12C[C@H](O)[C@H]3[C@@H](CCC4=CC(=O)CC[C@@]43C)[C@@H]1CC[C@@H]2C(=O)CO`, the half-maximal activity concentration (AC50) is 114 µM (active).
Take `COC(=O)CSc1cc(N=c2sc(=O)n3n2CCCC3)c(F)cc1Cl`: the result was inactive.
The same measure, in the same setting: under `c1ccc2[nH]c(-c3cscn3)nc2c1` stands “inactive”.
Regarding `CC(=O)[C@H]1CC[C@H]2[C@@H]3CCC4=CC(=O)CC[C@]4(C)[C@H]3CC[C@]12C`, the AC50 was 169 µM (active).
The same measure, in the same setting: with `CC(C)CCCCCCc1ccc(O)cc1` the figure was 96.8 µM (active).
For `CCN(Cc1c(F)cccc1Cl)c1c([N+](=O)[O-])cc(C(F)(F)F)cc1[N+](=O)[O-]`, the molecule was classed as inactive.
Consider `CCCOC(=O)c1ccc(C(=O)OCCC)nc1`, for which the result was inactive.
On the same count and under the same terms, under `CCOC(=O)C(C)Oc1ccc(Oc2nc3ccc(Cl)cc3o2)cc1` (stereo not given) stands “inactive”.

For orientation: AC50 means the midpoint of the concentration-response curve, whichever way the signal moves.
